From PubChem BioAssay
Rows were chosen to be rich in hits. Some 10% of all compounds tested hit in one or more screens of this group.
Gal4-VP16 FLuc = VP16 counterscreen qHTS for inhibitors of ROR gamma transcriptional activity; Drosophila S2 Gal4-VP16 UAS-luciferase, luminescence, 20 h; Potency, µM (doses to about 53.6 µM), usual class: inhibitors; 310,000 tested, 3.5% active;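 note: Gal4-VP16 expression switched on by copper sulfate through the metallothionein promoter; nearly all actives have a fitted effect of over 50% in size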
SW480 rerep = A quantitative high throughput screen for small molecules that induce DNA re-replication in SW480 colon adenocarcinoma cells | SW480 DNA re-replication, Hoechst DNA content imaging, 48 h | Potency, µM (top dose mostly 46.1 µM), actives largely listed as activators | 340,000 tested, 1.8% active; note: nearly all actives have a fitted effect of over 55% in size
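SW480 cells exposed to compounds for 48 hr at 37 C, 5% CO2, then Hoechst-stained 40 min. Nuclear DNA content imaged by fluorescence scanning (405 nm excitation, 500-530 nm emission); re-replication scored as increased high-intensity nuclei.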
ELG1 repair inh = qHTS screen for small molecules that inhibit ELG1-dependent DNA repair in human embryonic kidney (HEK293T) cells expressing luciferase-tagged ELG1; 330,000 tested, 2.3% active; Potency, µM (titrated, usually from 46.1 µM), most hits filed as inhibitors; HEK293T ELG1-luciferase reporter, luminescence, 16 h; DNA damage induced by 5-fluorouridine; note: nearly all actives have a fitted effect of over 55% in size
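Step one: seed 2,000 cells per well. Step two: pin-transfer compound or DMSO alongside 5-fluorouridine. Step three: incubate 16 hr, 37 °C, 5% CO2. Step four: add ONE-Glo, wait 30 min, read luminescence.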
MCF10A rereplic = A quantitative high throughput screen for small molecules that induce DNA re-replication in MCF 10a normal breast cells; 350,000 tested, 2.9% active; Potency, µM (series often up to 46.1 µM), usual class: activators; MCF 10A DNA re-replication, Hoechst nuclear intensity, 48 h; AID 624296, 2012; note: nearly all actives have a fitted effect of over 50% in size
RORgamma inh = qHTS for inhibitors of ROR gamma transcriptional activity | AID 2551, 2010 | Drosophila S2 Gal4-RORgamma UAS-luciferase reporter, 20 h | Nuclear receptor ROR-gamma (Mus musculus), P51450 | 310,000 tested, 5.4% active | Potency, µM (doses to about 53.6 µM), hits mostly inhibitors; note: nearly all actives have a fitted effect of over 60% in size
Target sequence (P51450 whole entry, looked up, the tested form may be a part): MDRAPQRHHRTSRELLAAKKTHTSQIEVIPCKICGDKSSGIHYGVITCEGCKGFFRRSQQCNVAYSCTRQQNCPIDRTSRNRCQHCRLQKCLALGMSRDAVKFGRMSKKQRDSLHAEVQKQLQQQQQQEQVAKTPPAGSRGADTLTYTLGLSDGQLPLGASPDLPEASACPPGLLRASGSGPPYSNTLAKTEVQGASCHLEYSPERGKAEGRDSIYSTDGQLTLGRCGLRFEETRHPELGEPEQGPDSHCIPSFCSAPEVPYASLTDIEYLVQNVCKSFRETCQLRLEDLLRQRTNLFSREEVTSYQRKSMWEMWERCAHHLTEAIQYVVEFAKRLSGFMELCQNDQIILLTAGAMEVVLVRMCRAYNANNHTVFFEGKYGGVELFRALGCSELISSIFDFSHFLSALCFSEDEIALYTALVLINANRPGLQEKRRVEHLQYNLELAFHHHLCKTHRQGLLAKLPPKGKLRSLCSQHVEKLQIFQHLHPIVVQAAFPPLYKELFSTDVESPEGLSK
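Luciferase reporter read in Schneider cells carrying Gal4-RORγ (mouse) and UAS-Photinus luciferase; cells given compound 1 h before 700 uM copper sulfate induction, then incubated 20 h at ambient temperature.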
A number is an active result; 0 = inactive; ? = inconclusive; - = not tested or not shown; [ ] = remark or other dose. Calls come from the whole dose curve; as a rule, active = well fitted curve in the direction sought with a large enough effect; inconclusive = small, poorly fitted or top-dose-only effect, or another doubt; inactive = no such curve, though single readings can be large; an effect the other way counts as inactive or inconclusive.

SMILES | Gal4-VP16 FLuc | SW480 rerep | ELG1 repair inh | MCF10A rereplic | RORgamma inh
COc1ccccc1OCC(=O)NCCCn1ccnc1 | 0 | 0 | 0 | 0 | 0
Cc1cc(C(=O)N/N=C2\CC(=O)CC(C)(C)C2)c(C)n1-c1ccccc1 | ? | 0 | 0 | 21µM | 0
COc1ccc(-c2noc(-c3ccccc3C(=O)NCc3ccco3)n2)cc1OC | - | 0 | 8.2µM | ? | 0[0.365 µM]
COc1cccc(CN2CCN(C(=O)c3oc4c(F)cccc4c3C)CC2=O)c1 | 0 | 0 | 0 | 0 | 0
Cc1cc(C(C2C(=O)CC(C)(C)CC2=O)C2C(=O)CC(C)(C)CC2=O)cc(C)c1OC(F)F | 0 | 0 | ? | 0 | 0
CCCCC(=O)N1CCCC(c2nc(-c3cccc(OC)c3)no2)C1 (stereo unspecified) | 0 | 0 | ? | 0 | 0
CCCCn1c(Oc2ccc(C(=O)OC)cc2)nc2c1c(=O)n(C)c(=O)n2C | 0 | 0 | 21µM | 0 | 0
CCCn1c(O)c(/C=C2\C=NN=C2c2ccccc2)sc1=S | 0 | 0 | ? | 9.2µM | 0
COc1cccc(CNC(=S)Nc2cccc(Cl)c2C)c1 | 3.5µM | 0 | 0 | 0 | 5µM
CC(C)(C)N(Cc1ccc2c(c1)OCO2)C(=O)/C=C\S(=O)c1ccccc1 (stereo unspecified) | - | 9.2µM | - | 10µM | -
O=C(c1cnccn1)N1CCC2(CC1)CCN(C(c1ccccc1)c1ccccc1)CC2 | 0 | - | - | - | 0
Cn1cc(/C=N/n2cnc3scc(-c4ccccc4)c3c2=O)c2ccccc21 | 0 | 15µM | ? | ? | 0
CC1CC(C)CN(CCCNC(=O)Cn2cccc2C(=O)c2ccccc2)C1 (stereo unspecified) | 0 | 0 | 0 | 0 | 0
COc1ccc(NC(=O)c2ccc(C)cc2)c(OC)c1 | 0 | 0 | ? | 0 | 0
Cc1oc(-c2cccc(Cl)c2)nc1CSCC(=O)O | 5µM | 0 | 0 | 0 | 10µM
CCN1CCC[C@@H]1CNC(=O)c1cc(S(N)(=O)=O)ccc1OC | 0 | - | - | - | 0
O=C(N/N=C/c1ccc([N+](=O)[O-])o1)c1ccc2c(c1)OCO2 | 10µM | ? | 0 | 0 | 4.5µM
CC(=O)OC1CC[C@@]2(C)C(CC[C@@]3(C)C2CC=C2C4CC(C)(C)CC[C@]4(C)CC[C@@]23C)C1(C)C (stereo partly specified) | 0 | - | - | - | 0
O=C(CCN1CCN(c2ccccc2)CC1)N/N=C/c1ccc([N+](=O)[O-])o1 | 0 | 0 | 0 | ? | 18µM
COc1ccc(-c2cn3c(C)c(C(=O)Nc4ccncc4)sc3n2)cc1 | 12.6µM | ? | 0 | ? | 0
CCOc1cccc(-c2c(C(=O)N/N=C/c3ccco3)nnn2-c2nonc2N)c1 | 25µM | 0 | 0 | 0 | 11µM
CCCNc1nc(N)nc(-c2cc(Cl)ccc2OC)n1 | 0 | 0 | 0 | 0 | 0
Cc1cc2c(OCC(O)CN3CCCC3)cccc2[nH]1 (stereo unspecified) | 0 | 0 | 0 | 0 | 0
C[C@@H](c1ccccc1)N1C(=O)[C@@H]2[C@H]3C(=CC[C@H]2C1=O)C(=O)[C@H]1O[C@H]1[C@H]3O | ? | - | - | - | 3.5µM
O=C(NC(=S)Nc1ccccc1Br)C1CC1 | - | 0 | - | 0 | -
SMILES | Gal4-VP16 FLuc | SW480 rerep | ELG1 repair inh | MCF10A rereplic | RORgamma inh
Cc1cccc(N2CCN(C(=O)Cc3ccccc3[N+](=O)[O-])CC2)c1C | 0 | 0 | 0 | 0 | 0
COc1ccc(CN2CCNC(=O)C2CC(=O)N(C)Cc2nonc2C)c(F)c1 (stereo unspecified) | 0 | 0 | 0 | 0 | 0
COc1cccc(CNC(=O)COC(=O)c2nc(Cl)c(Cl)c(Cl)c2Cl)c1 | - | 11.6µM | 0 | 7.31µM | -
Cc1ccc(CNC(=O)C2c3ccccc3C(=O)N3CCc4ccccc4C23)o1 (stereo unspecified) | 0 | ? | 0 | 18µM | 0
O=C(NC(=S)N1CCN(c2ccc([N+](=O)[O-])cc2)CC1)c1ccccc1F | 1µM | 0 | 0 | 0 | 0.56µM
Cc1cccc(C(=O)Nc2cccc(C(=O)N/N=C/c3ccc4c(c3)OCO4)c2)c1 | 0 | 23µM | 0 | 13µM | 0
O=S(=O)(NC1CCCC1)c1cc(F)ccc1F | 0 | 0 | ? | 0 | 0
COCCCNC(=S)NNC(=S)NCCCOC | 0 | 0 | 0 | ? | ?
O=C(c1cccnc1)N1N=C(c2cccs2)CC1c1ccc(F)cc1 (stereo unspecified) | 0[10 µM] | 0 | 0 | 0 | 0
Cc1c(NC(=O)COC(=O)CSc2ccc([N+](=O)[O-])cc2)c(=O)n(-c2ccccc2)n1C | - | 0 | 0 | 0 | -
CCOc1ccc(OCC)c(S(=O)(=O)NCCOC23CC4CC(CC(C4)C2)C3)c1 | ? | 0 | ? | ? | 0
Cc1nc(Nc2nc3ccccc3o2)nc2c1CCC2 | 6.3µM | ? | ? | 0[0.0737 µM] | 2.8µM
CCCCCCn1c(NCC)nc2c1c(=O)n(C)c(=O)n2C | 0 | 0 | 5.8µM | 0 | 0
CCN(CC)CCNC(=O)c1ccc(NC(=O)c2cccc(S(=O)(=O)N(C)C3CCCCC3)c2)cc1 | - | 0 | - | 0 | -
COC(=O)Cc1ccc(NC(=S)NCCSc2ccc(Cl)cc2)cc1 | ? | 0 | 0 | ? | 15.8µM
C/C(=N\NC(=O)C(C)n1nc(C)c([N+](=O)[O-])c1C)c1ccccc1O (stereo unspecified) | 0.18µM | 4.6µM | 0 | ? | 0.14µM
C=C1C(=O)OC2C1CCC(C)C1C=CC(=O)C12C (stereo unspecified) | - | 6.51µM | - | 2.06µM | -
CCN(C[C@H]1N[C@@](Cc2ccccc2)(C(=O)OC)[C@H]2C(=O)N(Cc3ccccc3)C(=O)[C@@H]12)S(=O)(=O)c1ccc(C(F)(F)F)cc1 | - | 0 | 0 | 0 | -
CC(C)c1c(O)ccc2c1CC[C@H]1C(C)(C)CCC[C@]21C | - | 0 | - | ? | -
CCN(CC)CCN(Cc1cc2ccc(C)cc2[nH]c1=O)C(=S)Nc1ccccc1C(=O)OC | 0 | ? | 0 | 0 | 0
O=C(COC(=O)c1cc(C(F)(F)F)cc(C(F)(F)F)c1)NCc1ccc(Cl)cc1 | 0 | 0 | 0 | ? | 0
Clc1ccc2nc(COc3ccccc3)[nH]c2c1 | 0 | 7.3µM | ? | 3.3µM | 0
CC(C1CC1)N(Cc1ccccc1)C(=S)Nc1cccc(C(F)(F)F)c1 (stereo unspecified) | ? | 0 | 0 | 0 | 11µM
CC(C)[C@@H](CC(=O)N[C@@H]1CCCC[C@H]1C(=O)N[C@H](CC(=O)N[C@@H](CCC(=O)O)CC(=O)O)Cc1c[nH]c2ccccc12)NC(=O)C[C@H](Cc1ccccc1)NC(=O)[C@@H]1CCCC[C@H]1N | 0 | - | - | - | 0
COc1ccc(S(=O)(=O)Nc2c(C)cccc2C)cc1-n1cnnn1 | 0 | 0 | 0 | 0 | 0
CN1CCN(C(=O)c2cccc(S(=O)(=O)N3CCCC3)c2)CC1 | - | 0 | 0 | 0 | -
O=C1Nc2c(c(=O)[nH]c(=O)n2-c2ccc(F)cc2)C1(NS(=O)(=O)c1ccccc1)C(F)(F)F (stereo unspecified) | 0 | 0 | 0 | 0 | 0
O=C(Nc1cc(Cl)cc(Cl)c1)N1CCN(C(=O)C2CCCO2)CC1 (stereo unspecified) | 0 | ? | 0 | ? | 0
